A selection: hits, their analogues and other compounds. The true share with any hit is near 9.9%.
IL-1B inflam inh: qHTS for Inhibitors of Inflammasome Signaling: IL-1-beta AlphaLISA Primary Screen. THP-1 LPS/ATP IL-1B secretion, AlphaLISA, 16 h; hits give low values. activity change, % at 57.5 µM. 360,000 tested, 4.7% active; in the data active means activity change below about -50%; inconclusive means mostly about -30% to -49%; further: on the % scale 0 is the no-effect control and ±100 the full control effect
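THP-1 cells pretreated 1 hr with compounds (up to 57.5 uM final), then stimulated with LPS (250 ng/mL final) plus ATP (1.25 mM final); secreted IL-1B measured by AlphaLISA after 16 hr, decreased signal indicating inhibition.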
SW480 rerep: A quantitative high throughput screen for small molecules that induce DNA re-replication in SW480 colon adenocarcinoma cells; 340,000 tested, 1.8% active; SW480 DNA re-replication, Hoechst DNA content imaging, 48 h; AID 624297, 2012; Potency, µM (top dose mostly 46.1 µM), for inactives: top-dose re-replication activation, usual class: activators; further: potency means the concentration at half of the fitted maximal effect; % of control where 0% means no effect; nearly all actives have a fitted effect of over 55% in size
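DNA re-replication was detected as more nuclei of elevated Hoechst intensity after 48 hr exposure to compound (23 nL pinned per well of 250 cells).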
KB-3-1 cytotox: qHTS assay for MDR1-selective chemotherapeutics: Primary screen using the parental adenocarcinoma cell KB-3-1. KB-3-1 viability, CellTiter-Glo ATP luminescence, 72 h. Potency, µM (highest dose often 46.1 µM), hits mostly cytotoxic. 400,000 tested, 1.4% active; further: potency means the concentration at half of the fitted maximal effect; on the % scale 0 is the no-effect control and ±100 the full control effect; nearly all actives have a fitted effect of over 60% in size
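Cells are dispensed, compounds pinned in, plates held at 37 °C for 72 h, then CellTiter-Glo is added and luminescence read after 10 minutes. Cell line: parental KB-3-1 in phenol-red-free DMEM, 10% FBS.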
MCF10A rerep: A quantitative high throughput screen for small molecules that induce DNA re-replication in MCF 10a normal breast cells; AID 624296, 2012; MCF 10A DNA re-replication, Hoechst nuclear intensity, 48 h; Potency, µM (doses to about 46.1 µM), inactives show top-dose activity, positive = re-replication, actives largely listed as activators; 350,000 tested, 2.9% active; further: potency means the concentration at half of the fitted maximal effect; % of control where 0% means no effect; nearly all actives have a fitted effect of over 50% in size
KB-V1 MDR tox: qHTS assay for MDR1-selective chemotherapeutics: Primary screen using the drug-selected MDR subline cells KB-V1; 400,000 tested, 3.4% active; AID 1347076, 2019; KB-V1 MDR cells viability, CellTiter-Glo, 72 h; Potency, µM (doses to about 46.1 µM), actives largely listed as cytotoxic; further: potency means the concentration at half of the fitted maximal effect; on the % scale 0 is the no-effect control and ±100 the full control effect; nearly all actives have a fitted effect of over 60% in size
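Following 72 h at 37 degrees C with compound, KB-V1 cell viability was read by CellTiter-Glo luminescence, medium being phenol-red-free DMEM plus 10% FBS; concentration-response parameters came from normalized, curve-fitted qHTS data.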
Starred values were filed as active, the others as inactive; i = inactive; ? = inconclusive; nt = no result given. Unless noted, the call rests on the fitted dose curve; in most records, active means well fitted curve in the direction sought with a large enough effect; inconclusive means small, poorly fitted or top-dose-only effect, or another doubt; inactive means no such curve, though single readings can be large; an effect the other way counts as inactive or inconclusive.

SMILES	IL-1B inflam inh	SW480 rerep	KB-3-1 cytotox	MCF10A rerep	KB-V1 MDR tox
Cc1occc1C(=O)N1CCCC(N2CCN(c3cccc(C(F)(F)F)c3)CC2)C1 (centres undefined)	-7.0	-38.3%	i	?	?
O=C1c2cccc(OCC(=O)N3CCCc4ccccc43)c2CCN1Cc1cccnc1	-7.2	1.2%	?	1.0%	3.66µM*
O=C(Nc1cccc(C(F)(F)F)c1)c1cccnc1N1CCN(c2ccccc2)CC1	-77.3*	0.4%	i	?	?
CN(C)CCNS(=O)(=O)c1ccc(N2CCc3ccccc32)c([N+](=O)[O-])c1	-23.1	5.1%	i	?	i
CCc1cccc(CC)c1NC(=O)COC(=O)C1(c2ccc(Cl)cc2)CCCC1	30.0	-8.6%	i	15.4%	4.61µM*
COc1cccc(NC(=O)CN(C)CC(=O)Nc2ccc(Cl)cc2[N+](=O)[O-])c1	-6.1	4.1%	i	5.5%	?
COc1cccc(N=C2CC(C)(C)CC(=O)/C2=C(/O)c2ccccc2)c1	15.2	0.7%	i	3.0%	i
COc1ccc(N2CCc3c(C)nc4c(OC)cccc4c32)cc1	-95.9*	?	4.61µM*	?	?
O=C1NCCc2c1[nH]c1ccccc21	-11.3	-3.3%	?	5.3%	6.51µM*
O=S(=O)(c1ccc(F)cc1)N1CCN(Cc2cc3c(cc2Br)OCCO3)CC1	-2.0	-35.3%	?	5.0%	i
Cc1ccc(S(=O)(=O)Nc2cccnc2Oc2ccc(Cl)cc2)cc1	0.0	-9.2%	i	1.0%	i
CC(C)c1ccc(/C=C/C(=O)N2CCOCC2)cc1	-12.6	0.7%	i	?	i
Cc1ccc(NC(=O)CSCc2c(C)noc2C)cc1C	-28.4	-3.9%	i	-5.2%	i
COc1ccc(-c2ccc(CO)o2)cc1N	24.2	-0.1%	i	-23.6%	i
CCOC(=O)CC(c1ccc([N+](=O)[O-])cc1)n1c(C)ccc1C (centres undefined)	-6.6	?	i	-4.3%	?
CCn1[nH]c(=O)c(=Nc2c(C)n(C)n(-c3ccccc3)c2=O)cc1-c1ccc(Cl)cc1	-51.6*	-5.3%	i	1.3%	i
O=C(NCc1ccncc1)C(=O)NCC(c1ccco1)N1CCN(c2ccccc2F)CC1 (centres undefined)	-0.5	-3.6%	i	-2.9%	2.31µM*
CCOc1cc(CNCC(C)C)cc(Cl)c1OCc1ccccc1	-51.8*	23.4%	i	1.1%	i
O=S(=O)(NNC(=S)Nc1ccc(S(=O)(=O)Nc2ncccn2)cc1)c1ccc(Br)cc1	16.4	-0.3%	i	-0.7%	i
CCOC(=O)C1(C)CCCN(C(=O)c2ccc3c(c2)OCO3)C1 (centres undefined)	24.1	nt	i	nt	i
O=C(Oc1ccc2ccccc2c1)c1ccco1	18.2	-5.8%	i	5.9%	?
O=C(Nc1cc(NC(=O)c2ccccc2Cl)ccc1Cl)c1ccccc1	nt	nt	i	nt	?
CCN1CCN(c2cc(-c3ccccc3)nc3cc(-c4cccc(F)c4)nn23)CC1	-62.5*	?	?	10.3µM*	?
CCn1c2ccc(F)cc2c2nnc(SCCN3CCCCC3)nc21	?	8.1%	i	15.0%	i
COc1ccc(CCNCC(O)COc2cccc(Br)c2)cc1OC (centres undefined)	-61.2*	1.9%	i	7.6%	i

Compound activity as filed in PubChem.
